# In PubChem BioAssay (NCI):
# This is part of a sample that, as a whole, favours compounds with a hit. Of some 83,000 tested, about 20% had one in any assay.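 Single-concentration screen, 48 h exposure, 96-well plates. Endpoint: percent growth. Below 10 = active.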 A number with no mark means an inactive call. The source made the active and inactive calls.
# Tests used:
# Experiment in all cases: NCI-60 one-dose screen, 48 h (100 = growth as untreated, 0 = no growth, -100 = all killed)
# Settings in all cases: 10 µM unless noted
# SR leukemia = tested on: SR leukemia
# RPMI-8226 leukemia = tested on: RPMI-8226 leukemia
# OVCAR-8 ovarian = tested on: OVCAR-8 ovarian
# OVCAR-5 ovarian = tested on: OVCAR-5 ovarian
# SK-OV-3 ovarian = tested on: SK-OV-3 ovarian
# IGROV1 ovarian = tested on: IGROV1 ovarian
# OVCAR-3 ovarian = tested on: OVCAR-3 ovarian
# HS 578T breast = tested on: HS 578T breast
# NCI/ADR-RES ovarian = tested on: NCI/ADR-RES ovarian
# T-47D breast = tested on: T-47D breast
# BT-549 breast = tested on: BT-549 breast
# MDA-MB-435 melanoma = tested on: MDA-MB-435 melanoma
# SW-620 colon = tested on: SW-620 colon
# MCF7 breast = tested on: MCF7 breast
# HCT-116 colon = tested on: HCT-116 colon
# HCC-2998 colon = tested on: HCC-2998 colon
# KM12 colon = tested on: KM12 colon
# OVCAR-4 ovarian = tested on: OVCAR-4 ovarian
SMILES,growth (SR leukemia),growth (RPMI-8226 leukemia),growth (OVCAR-8 ovarian),growth (OVCAR-5 ovarian),growth (SK-OV-3 ovarian),growth (IGROV1 ovarian),growth (OVCAR-3 ovarian),growth (HS 578T breast),growth (NCI/ADR-RES ovarian),growth (T-47D breast),growth (BT-549 breast),growth (MDA-MB-435 melanoma),growth (SW-620 colon),growth (MCF7 breast),growth (HCT-116 colon),growth (HCC-2998 colon),growth (KM12 colon),growth (OVCAR-4 ovarian) [%]
CCCCCCNC(=O)Oc1ccc(/C(=C(\C)c2ccc(OC)cc2)c2ccc(OCCN(C)C)cc2)cc1,13.1%,19.4%,86.4%,86.8%,103%,68.4%,91.3%,83.2%,74.8%,68.1%,85.1%,87.7%,83.6%,23.6%,37.2%,88.3%,99.2%,–
Oc1ccc(CSc2nnc(-c3ccc(Cl)cc3)o2)c2cccnc12,34.3%,18.6%,18.9%,–,20.3%,16.4%,30.8%,1.27% (active),9.8% (active),18.5%,27.9%,22.3%,17.3%,12.4%,20.8%,29.1%,18.4%,19.8
Cc1ccc(NC(=O)c2ccc(CN3CCN(C)CC3)c(I)c2)cc1Oc1ccc(-c2[nH]nc3ncnc(N)c23)cc1,4.76% (active),-3.29% (active),91.8%,95.8%,109%,88%,102%,–,44.5%,112%,103%,-67.5% (active),-67.3% (active),-27% (active),-26.6% (active),108%,20.7%,–
N#Cc1c(NC(=O)c2ccc(F)c(Cl)c2)sc2c1CCC(=O)C2,0.0131% (active),0.133% (active),16.6%,-14.6% (active),25.8%,-25.7% (active),-47.3% (active),-2.33% (active),-11.8% (active),-18.3% (active),2.09% (active),-39.5% (active),-24% (active),4.86% (active),0.878% (active),25.8%,–,–
O=C(Nc1ccc(F)cc1)c1cc(-c2ccc(F)cc2F)ccc1O,26.2%,-11.7% (active),7.54% (active),69.4%,-8.88% (active),–,6.06% (active),6.19% (active),5.27% (active),-4.71% (active),-10.3% (active),5.11% (active),17%,2.19% (active),2.09% (active),31.5%,6.07% (active),–
CC1OC(O[C@@H]2C(O)C(CO)OC(O[C@H]3COC(O[C@H]4CC[C@]5(C)[C@H]6CC[C@]78OC[C@@]9(CC[C@](C)(C=O)C[C@H]97)[C@H](O)C[C@@]8(C)[C@]6(C)CC[C@H]5C4(C)C)[C@@H](OC4OC(CO)[C@@H](O)[C@@H](O)[C@@H]4O)[C@@H]3O)[C@H]2OC2OC[C@@H](O)[C@@H](O)[C@@H]2O)[C@@H](O)[C@@H](O)[C@H]1O (stereo not given in full),-18.3% (active),32.9%,27.1%,-78.7% (active),-93.9% (active),43.8%,79.4%,-36.9% (active),46.1%,53.1%,-56.9% (active),-55.1% (active),10%,11%,-65.9% (active),–,23.7%,–
COc1ccc(OC)c(NC2=C(Cl)C(=O)C(C)=C(C)C2=O)c1,96.5%,65.9%,95.6%,109%,–,89.6%,92.3%,92.8%,96.8%,-5.07% (active),102%,106%,98.8%,80.5%,57.6%,–,93.8%,–
O=C(NCCCNc1cc(-c2cn(-c3ccccc3)nc2-c2cccc(O)c2)ccn1)Nc1ccc(F)cc1,17.4%,-31.1% (active),21.2%,37.8%,31.5%,19.2%,28.4%,-21.4% (active),20.9%,11.3%,22%,-39.5% (active),13.5%,10.8%,10.4%,-60.3% (active),–,–
N#Cc1c(-c2ccccc2)cc(-c2c[nH]c3ccccc23)nc1-c1c[nH]c2ccccc12,96.7%,101%,98.7%,–,93.3%,82.1%,–,93.4%,98.3%,86.7%,94.7%,103%,102%,95%,103%,93.6%,103%,104
